Results published in PubChem BioAssay (NCI).
Compounds without any hit were thinned out: in the full panel of roughly 83,000, 20% have a hit.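 Single-dose data. Exposure time 48 hours. Values below 10 considered active.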 A number with no mark means an inactive call. Activity calls are given as the source filed them.

Legend:
Assay in all cases: NCI-60 one-dose screen, 48 h (100 = growth as untreated, 0 = no growth, -100 = all killed)
Conditions in all cases: 10 µM unless noted
DU-145 prostate = tested on: DU-145 prostate
K-562 leukemia = tested on: K-562 leukemia
MALME-3M melanoma = tested on: MALME-3M melanoma
MDA-MB-231 breast = tested on: MDA-MB-231 breast
RXF 393 renal = tested on: RXF 393 renal
SF-268 CNS = tested on: SF-268 CNS
SF-295 CNS = tested on: SF-295 CNS
SF-539 CNS = tested on: SF-539 CNS
UACC-257 melanoma = tested on: UACC-257 melanoma
M14 melanoma = tested on: M14 melanoma

| SMILES | growth (DU-145 prostate) | growth (K-562 leukemia) | growth (MALME-3M melanoma) | growth (MDA-MB-231 breast) | growth (RXF 393 renal) | growth (SF-268 CNS) | growth (SF-295 CNS) | growth (SF-539 CNS) | growth (UACC-257 melanoma) | growth (M14 melanoma) |
| --- | --- | --- | --- | --- | --- | --- | --- | --- | --- | --- |
| COc1ccc(C2=Nc3c(N)nc(N)nc3NC(c3cccc(Nc4ccnc5cc(C(F)(F)F)ccc45)c3)C2)cc1 (stereo not given) | 75.5% | 13.2% | 78.3% | 70.8% | 54% | 69.7% | 78.9% | 87.1% | 87.8% | 67.2% |
| COc1ccccc1N1CCCCC1 | 110% | 93.5% | 94.6% | 99.9% | 133% | 108% | 98.9% | 94.3% | 108% | 101% |
| CC(C)(Sc1cc(C(C)(C)C)c(OC(=O)CCCC(=O)O)c(C(C)(C)C)c1)Sc1cc(C(C)(C)C)c(OC(=O)CCCC(=O)O)c(C(C)(C)C)c1 | 51.4% | 35.1% | 46.2% | 57.8% | 37.6% | 28.6% | 33.7% | 6.97% (active) | 46.7% | 45.5% |
| O=C(CN1CCCCC1)Nc1nc(-c2cc3ccccc3oc2=O)cs1 | 106% | 90.9% | 103% | 103% | 100% | 94.1% | 102% | 103% | 102% | 107% |
| COc1cc(C2CC(c3ccc(Nc4nc(Nc5ccc(Cl)cc5)nc(Nc5ccc(Cl)cc5)n4)cc3)=NN2C(C)=O)cc(OC)c1OC (stereo not given) | 115% | 73.5% | 99.2% | 102% | 92.4% | 106% | 102% | 98.7% | 103% | 102% |
| CCN(CC)c1ccc(\C=N/N=C(N)/C(N)=N\N=C/c2ccc(N(CC)CC)cc2)cc1 | 110% | 99.3% | 93.9% | 112% | 109% | 105% | 98.9% | 107% | 104% | 110% |
| COc1ccc(-c2ccc(-c3ccc(C(=N)N)cc3)s2)cc1Cl | -87.5% (active) | -36.8% (active) | 57.5% | -60.7% (active) | 60.7% | 20% | -37.5% (active) | -59% (active) | 88.1% | 38.6% |
| Cc1sc2nc(NCCc3c[nH]c4ccc(Cl)cc34)[nH]c(=O)c2c1C | 62.2% | 22.3% | 60.2% | 31.1% | 7.63% (active) | 15.5% | 50.7% | 40.1% | 32.6% | 26.5% |
| COc1ccc(OC)c(Nc2nnc(-c3ccc(O)c(OC)c3)o2)c1 | 51.4% | 32.3% | 79.9% | 69.4% | 52.7% | 68.8% | 100% | 49.9% | 115% | 74.6% |
| COc1cc(OC)c(NC(=O)c2cc3ccccc3cc2O)cc1Cl | 46.4% | 23.4% | 19.5% | 70.4% | 120% | 51.2% | 53.3% | 52.9% | 59.8% | 42.1% |
| NNc1nc(-c2cccnc2)nc2c1sc(=S)n2-c1ccccc1 | 106% | 75.5% | 100% | 105% | 114% | 89.6% | 98.1% | 95.6% | 92.3% | 99.9% |
| COC(=O)c1c(C)c2n(c1C)C(=O)C(c1ccccc1)=C2 | 97.9% | 74.8% | 82.1% | 60.5% | 82.3% | 103% | 79.9% | 87.6% | 18.1% | 86.3% |
| CN1CCN(c2cc(Nc3cc(C4CC4)[nH]n3)nc(Nc3ccc(CC(=O)NCc4cccc(F)c4)cc3)n2)CC1 | 41.7% | 20.7% | 34.7% | 14.4% | -56.5% (active) | 30.2% | 49.4% | -22.9% (active) | 40.9% | 23.7% |
| COc1cc2oc(-c3cccc(NC(=O)c4ccccc4)c3)cc(=O)c2c(OC)c1OC | 85.5% | 43.1% | 86.8% | 74.7% | 74.4% | 72.3% | 77.8% | 67.8% | 99.7% | 75.3% |
| CC(C)=CCC[C@](C)(O)[C@H]1CC[C@]2(C)[C@@H]1CC[C@@H]1[C@@]3(C)C/C(=C/c4ccco4)C(=O)C(C)(C)[C@@H]3CC[C@]12C | 113% | 99.2% | 107% | 101% | 111% | 101% | 100% | 102% | 109% | 104% |
| CCC(C(=O)[C@@H](C)[C@@H](O)[C@H](C)[C@@H]1O[C@@H]([C@@H](CC)C(=O)ONC(=O)c2ccccc2)CC[C@@H]1C)[C@H]1O[C@]2(C=CC(=O)[C@]3(CC[C@@](C)([C@H]4CC[C@](O)(CC)[C@H](C)O4)O3)O2)[C@H](C)C[C@@H]1C (stereo not given in full) | -13% (active) | -6.87% (active) | -24.7% (active) | -53.2% (active) | -6.41% (active) | 28.4% | 1.07% (active) | -62.8% (active) | 32% | 21.1% |
| CCOC(=O)c1cc(C)n(-c2ccc(C(=O)O)cc2)c1C | 7.16% (active) | 116% | 130% | 80% | 80.8% | 92.3% | 90.7% | 105% | 96.5% | 89.7% |
| O=S(=O)(Nc1cc(Cl)ccc1Cl)c1ccc(-c2cnc(C3CC3)o2)cc1 | 70.8% | 12% | 55.7% | 65.2% | 44.8% | 49.7% | 24.8% | 25.1% | 50.6% | 29.1% |
| CN(C)CC1CCC(CN(C)C)C1=O (stereo not given) | 115% | 4.34% (active) | 115% | 117% | 123% | 108% | 133% | 109% | 109% | 108% |
| O=C(Nc1cccc(Cl)c1)Nc1cccc(Cn2c(=O)[nH]c3ccc(Oc4ncccn4)cc3c2=O)c1 | 37.3% | 26.3% | 58.9% | 53.4% | 67.5% | 30.8% | 36.2% | 62.8% | 23.7% | 53% |
| CCCCNC(=O)CC1=C(C)/C(=C/c2[nH]c(-c3ccc[nH]3)cc2OC)N=C1C | 34.6% | 1.68% (active) | 34% | 13.5% | 59.4% | 27% | 14.6% | 27.8% | 5.48% (active) | -43.1% (active) |
| CCc1ncnc2c1ccn2C(C)c1ccc(OC)c(F)c1 (stereo not given) | 82.3% | 11.5% | 74.9% | 56.7% | 76.5% | 63.2% | 36% | 70.6% | 40% | 36.3% |
| Cc1cn(-c2cc(NC(=O)c3cccc(C#Cc4cccc5[nH]nc(N)c45)c3)cc(C(F)(F)F)c2)cn1 | 57.6% | 3.17% (active) | 12.4% | 16.9% | -6.88% (active) | 53.2% | 27.5% | 6.24% (active) | 41.4% | 7.33% (active) |
| N=C(N)c1ccc(-c2ccc(-c3ccccc3)o2)cc1 | -11.2% (active) | -33.2% (active) | -81.5% (active) | -58.2% (active) | -76.3% (active) | -31.1% (active) | -70.4% (active) | -83.7% (active) | -72.4% (active) | -91.3% (active) |
| CN1CCc2nc3sc(C(N)=O)c(N)c3c(-c3cccs3)c2C1 | 10.2% | 74.2% | 55% | 44.5% | -32% (active) | 16.4% | 21.7% | 10.9% | 57.9% | 15.5% |
| Cc1csc(Nc2nc(-c3ccccn3)nc(C(Cl)(Cl)Cl)n2)n1 | 69.7% | 87.8% | 73.9% | 80.3% | 91.4% | 82.8% | 91% | 94.2% | 78.8% | 83.7% |
